The full ranking holds about 140,000 sequences; the median of “enrichment ratio after two sorts for PhoP signalling” is about 0, and the highest 2% start at about 11. The full list was thinned out, with the highest values kept by preference.
B1: PhoQ; a variant is named by its letters at X, in order, P23837 (parent)
chain: MKKLLRLFFPLSLRVRFLLATAAVVLVLSLAYGMVALIGYSVSFDKTTFRLLRGESNLFYTLAKWENNKLHVELPENIDKQSPTMTLIYDENGQLLWAQRDVPWLMKMIQPDWLKSNGFHEIEADVNDTSLLLSGDHSIQQQLQEVREDDDDAEMTHSVAVNVYPATSRMPKLTIVVVDTIPVELKSSYMVWSWFIYVLSANLLLVIPLLWVAAWWSLRPIEALAKEVRELEEHNRELLNPATTRELTSLVRNLNRLLKSERERYDKYRTTLTDLTHSLKTPLXXLQXXLRSLRSEKMSVSDAEPVMLEQISRISQQIGYYLHRASMRGGTLLSRELHPVAPLLDNLTSALNKVYQRKGVNISLDISPEISFVGEQNDFVEVMGNVLDNACKYCLEFVEISARQTDEHLYIVVEDDGPGIPLSKREVIFDRGQRVDTLRPGQGVGLAVAREITEQYEGKIVAGESMLGGARMEVIFGRQHSAPKDE

Variants of: B1
Experiment: enrichment ratio after two sorts for PhoP signalling (ratio (wild type AVST 3.29)); higher = more functional
Details: with PhoP (E. coli)

Row | Variant | enrichment ratio
1 | TAQQ | 32.8
2 | TAFP | 0.47
3 | LQQQ | ≤ 0.25
4 | NAGI | ≤ 0.25
5 | TAGI | 13.1
6 | KAGI | ≤ 0.25
7 | YTNC | ≤ 0.25
8 | SRQY | ≤ 0.25
9 | YTNY | ≤ 0.25
10 | SQFA | ≤ 0.25
11 | STNY | 14.2
12 | TTNY | 25.4
13 | TTNS | 3.5
14 | TTYY | 2.55
15 | HVQK | ≤ 0.25
16 | PLIG | ≤ 0.25
17 | VDHE | ≤ 0.25
18 | TMGF | 13.3
19 | THGF | 8.21
20 | VHGF | ≤ 0.25
21 | AHGF | ≤ 0.25
22 | TMTF | 11.5
23 | CFGF | ≤ 0.25
24 | TMHF | 1.51
25 | NVTF | ≤ 0.25
26 | KCGF | ≤ 0.25

Row | Variant | enrichment ratio
27 | AIGF | 11.6
28 | WITF | ≤ 0.25
29 | TGGF | 15
30 | WAVD | ≤ 0.25
31 | HSRC | ≤ 0.25
32 | RGHS | ≤ 0.25
33 | VKVV | ≤ 0.25
34 | MFSR | ≤ 0.25
35 | LVPR | ≤ 0.25
36 | GRNL | ≤ 0.25
37 | YHIC | ≤ 0.25
38 | PQKS | ≤ 0.25
39 | SIVS | 4.88
40 | TLGF | 12.8
41 | EEGF | ≤ 0.25
42 | TVGF | 18.5
43 | TNGF | 15.9
44 | EYGF | ≤ 0.25
45 | NVGF | ≤ 0.25
46 | MNGF | 3.05
47 | TNHF | ≤ 0.25
48 | PLGF | ≤ 0.25
49 | EIGF | 17.3
50 | SLGF | 10.1
51 | TVHF | ≤ 0.25
52 | EVNL | ≤ 0.25

Row | Variant | enrichment ratio
53 | TCLE | ≤ 0.25
54 | KQLE | ≤ 0.25
55 | DCCE | ≤ 0.25
56 | THTS | 1.63
57 | SNKW | ≤ 0.25
58 | SQFG | ≤ 0.25
59 | TNGD | ≤ 0.25
60 | KAQF | ≤ 0.25
61 | MNGL | 9.61
62 | TNGI | 15.2
63 | MNGI | 5.05
64 | TLQF | 15.7
65 | TLHF | ≤ 0.25
66 | TNGL | 12.6
67 | TNNL | 0.757
68 | DQWL | ≤ 0.25
69 | LLTH | ≤ 0.25
70 | CFSY | ≤ 0.25
71 | QPRN | ≤ 0.25
72 | FNQY | ≤ 0.25
73 | DTFM | ≤ 0.25
74 | LQVE | ≤ 0.25
75 | AIMQ | ≤ 0.25
76 | NMMI | ≤ 0.25
77 | AMMS | 1.12
78 | AMMQ | 13.1

Row | Variant | enrichment ratio
79 | ADMQ | ≤ 0.25
80 | AMMV | 21.8
81 | AMMD | ≤ 0.25
82 | AMPV | ≤ 0.25
83 | AMMI | 15
84 | GMVM | 3.22
85 | SNKV | ≤ 0.25
86 | QQCV | ≤ 0.25
87 | HHKS | ≤ 0.25
88 | ISVD | ≤ 0.25
89 | AFGA | ≤ 0.25
90 | NYGC | ≤ 0.25
91 | WHYL | ≤ 0.25
92 | QPGY | ≤ 0.25
93 | QGWY | 75.8
94 | FFGY | ≤ 0.25
95 | QGGY | 14.3
96 | FFWY | ≤ 0.25
97 | QGPY | ≤ 0.25
98 | SAIM | 11.6
99 | MEIM | 48.5
100 | AGIM | 11.8
101 | SAWM | 3.72
102 | QEIM | ≤ 0.25
103 | TQGM | 14.5
104 | MMIM | ≤ 0.25

Row | Variant | enrichment ratio
105 | NAIM | ≤ 0.25
106 | TQWM | ≤ 0.25
107 | AGRM | ≤ 0.25
108 | TQRM | ≤ 0.25
109 | AGDM | ≤ 0.25
110 | GPHN | ≤ 0.25
111 | RDSY | ≤ 0.25
112 | HQTV | ≤ 0.25
113 | ISLP | ≤ 0.25
114 | DTRI | 1.89
115 | VMYN | ≤ 0.25
116 | SGDM | ≤ 0.25
117 | SEWM | 3.99
118 | KYIM | ≤ 0.25
119 | TGIM | ≤ 0.25
120 | SRIM | 13.7
121 | SGIM | 23.7
122 | SGRM | ≤ 0.25
123 | SEIM | 15.1
124 | RGIM | ≤ 0.25
125 | YTIM | 1.25
126 | STIM | 15.3
127 | ITIM | ≤ 0.25
128 | NCFV | ≤ 0.25
129 | ACCP | ≤ 0.25
130 | AHDV | ≤ 0.25

Row | Variant | enrichment ratio
131 | IAPL | 0.723
132 | FWFH | ≤ 0.25
133 | NRLH | ≤ 0.25
134 | YSSN | ≤ 0.25
135 | IQGH | ≤ 0.25
136 | SLIM | ≤ 0.25
137 | SQIM | 20.8
138 | SNIM | ≤ 0.25
139 | TQIM | 17.9
140 | TQIV | 1.59
141 | SAGD | ≤ 0.25
142 | TQGH | 18.9
143 | SAGM | 12.9
144 | TQGP | ≤ 0.25
145 | TQPM | ≤ 0.25
146 | SAPM | 2.5
147 | YRHV | ≤ 0.25
148 | SCLV | 9.82
149 | QTDD | ≤ 0.25
150 | AISA | 10.4
151 | AFMR | ≤ 0.25
152 | MLCP | ≤ 0.25
153 | HKNV | ≤ 0.25

From a collection of fitness landscapes (doi:10.1126/science.1257360)
